“And” between values parts separate entries of the source, which are not always exact repeats. Equal values may be shown once. In all, about 5,500 compounds went through this assay and about 2,000 (36%) were called active. Another 18% or so got no clear call; they are omitted. Rule as the data show it: active = normalized growth mostly below about 0.91 (no sharp cut-off); inconclusive = no clear call, values can overlap the other calls; inactive = mostly above about 0.92. This is one part of the list.
Test: chemical genetic growth profiling, strain panel (AID 1159580);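 also: tested at 20 µM; growth read once vehicle control cultures reached saturation at 30 °C; 1 = growth at the plate median or of vehicle wells; lower values mean less growth of the strain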
Details: S. cerevisiae deletion strains, growth OD

Measured: normalized growth

CC1Cc2ccccc2N1NC(=O)c1ccc(Cl)c(S(N)(=O)=O)c1 (centres undefined)
inactive: locus YAL013W, strain DEP1, hits give low values 1.01 | locus YAL021C, strain ccr4, hits give low values 1 | locus YAL026C, strain drs2, hits give low values 1 | locus YAL030W, strain snc1, hits give low values 0.998 | locus YBL061C, strain skt5, hits give low values 0.999 | locus YBR009C, strain hhf1, hits give low values 0.996 | locus YBR021W, strain FUR4, hits give low values 1.01 | locus YBR023C, strain chs3, hits give low values 1 | locus YBR171W, strain sec66, hits give low values 0.997 | locus YBR229C, strain ROT2, hits give low values 1.01 | locus YBR231C, strain swc5, hits give low values 0.978 | locus YBR279W, strain paf1, hits give low values 1 | locus YCL011C, strain gbp2, hits give low values 1.01 | locus YCL016C, strain dcc1, hits give low values 0.996 | locus YCL029C, strain bik1, hits give low values 1.01 | locus YCL061C, strain MRC1, hits give low values 1.01 | locus YCL069W, strain vba3, hits give low values 0.991 | locus YCR088W, strain abp1, hits give low values 1.01 | locus YDL005C, strain med2, hits give low values 0.999 | locus YDL035C, strain GPR1, hits give low values 1.02 | locus YDL040C, strain nat1, hits give low values 0.997 | locus YDL074C, strain BRE1, hits give low values 1.02 | locus YDL101C, strain DUN1, hits give low values 1.01 | locus YDL134C, strain PPH21, hits give low values 1.03 | locus YDL185W, strain tfp1, hits give low values 0.989 | locus YDL192W, strain arf1, hits give low values 0.999 | locus YDR001C, strain nth1, hits give low values 1 | locus YDR069C, strain doa4, hits give low values 1 | locus YDR101C, strain arx1, hits give low values 1.02 | locus YDR137W, strain rgp1, hits give low values 1.01 | locus YDR159W, strain sac3, hits give low values 0.992 | locus YDR162C, strain NBP2, hits give low values 1.01 | locus YDR195W, strain ref2 0.979 | locus YDR297W, strain sur2, hits give low values 0.998 | locus YDR318W, strain mcm21, hits give low values 0.991 | locus YDR334W, strain swr1, hits give low values 1.01 | locus YDR335W, strain msn5, hits give low values 1 | locus YDR388W, hits give low values 1 | locus YDR392W, strain spt3, hits give low values 0.973 | locus YDR502C, strain sam2, hits give low values 1 | locus YEL003W, strain gim4, hits give low values 1 | locus YEL037C, strain rad23, hits give low values 1 | locus YEL061C, strain CIN8 (second series), hits give low values 0.999 | locus YEL061C, strain CIN8, hits give low values 1.01 | locus YER015W, strain faa2, hits give low values 1.01 | locus YER016W, strain bim1, hits give low values 0.995 | locus YER110C, hits give low values 0.996 | locus YER111C, strain swi4, hits give low values 1 | locus YER155C, strain BEM2 (second series), hits give low values 1.01 | locus YER155C, strain BEM2, hits give low values 1.01 | locus YER167W, strain BCK2, hits give low values 1.01 | locus YFR010W, strain ubp6, hits give low values 1 | locus YGL078C, strain dbp3, hits give low values 1 | locus YGL086W, strain mad1, hits give low values 1.01 | locus YGL167C, strain pmr1, hits give low values 1 | locus YGL173C, strain kem1, hits give low values 1.01 | locus YGL227W, strain vid30, hits give low values 0.999 | locus YGL240W, strain doc1, hits give low values 0.996 | locus YGL248W, strain PDE1, hits give low values 1.01 | locus YGL253W, strain hxk2, hits give low values 0.993 | locus YGR078C, strain PAC10, hits give low values 1.01 | locus YGR135W, strain pre9, hits give low values 0.972 | locus YGR229C, strain SMI1, hits give low values 1.02 | locus YGR252W, strain gcn5, hits give low values 0.938 | locus YHR013C, strain ard1, hits give low values 1.02 | locus YHR027C, strain rpn1, hits give low values 1.01 | locus YHR030C, strain SLT2, hits give low values 1 and 0.987 | locus YHR079C, strain IRE1 (second series), hits give low values 0.994 | locus YHR079C, strain IRE1, hits give low values 0.989 | locus YHR094C, strain hxt1, hits give low values 0.993 | locus YHR129C, strain ARP1, hits give low values 1.01 | locus YHR142W, strain chs7, hits give low values 0.994 | locus YHR200W, strain rpn10, hits give low values 1.01 | locus YIL066C, strain RNR3, hits give low values 1.02 | locus YIL073C, strain SPO22, hits give low values 0.991 | locus YIL125W, strain kgd1, hits give low values 0.995 | locus YIR030C, strain dcg1, hits give low values 1 | locus YJL092W, strain hpr5, hits give low values 0.994 | locus YJL095W, strain BCK1 (second series), hits give low values 1 | locus YJL095W, strain BCK1, hits give low values 1.01 and 0.979 | locus YJL115W, strain asf1, hits give low values 1 | locus YJL129C, strain trk1, hits give low values 0.989 | locus YJL134W, strain LCB3, hits give low values 1.01 | locus YJL154C, strain vps35, hits give low values 1 | locus YJL164C, strain tpk1, hits give low values 0.998 | locus YJL166W, strain qcr8, hits give low values 0.997 | locus YJL168C, strain set2, hits give low values 1 | locus YJL187C, strain SWE1 (second series), hits give low values 1.01 | locus YJL187C, strain SWE1, hits give low values 0.999
